Compounds without any hit were thinned out: in the full panel of roughly 83,000, 20% have a hit.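 Assay: single dose, 48 h. Readout: percent growth (0 = no net growth; negative = cell death). Active: <10.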 Values without a mark were called inactive. Calls of active or inactive are those of the source.

Holding throughout (test): NCI-60 one-dose screen, 48 h (100 = growth as untreated, 0 = no growth, -100 = all killed)
Holding throughout (conditions): 10 µM unless noted

Test [1] deals with DU-145 prostate.
The subject of test [2] is K-562 leukemia.
Test [3] relates to MALME-3M melanoma.
For test [4], the system named is MDA-MB-231 breast.
The test system of test [5] is RXF 393 renal.
Test [6] has as its system SF-268 CNS.
In test [7] the test system is SF-295 CNS.
The test system of test [8] is SF-539 CNS.
For test [9], the system named is UACC-257 melanoma.
In test [10] the test system is M14 melanoma.

Turning to `Cc1ccc(S(=O)(=O)N/N=C2\CC3CCC2C3)cc1` (stereo not given), the growth in test [1] is 114%; in test [2], 103%; in test [3] it was 102%; in test [4] it was 111%; in test [5], 112%; in test [6], 113%. The growth in test [7] is 86.6%; in test [8] it was 97.6%; in [9], 114%; in test [10], 104%.

Regarding `CSC1=Nc2c(c(C)c(-c3ccccc3)n2CCCCl)C2=NC(=O)CN12`, the growth in test [1] was 94.8%; in test [2], 19.3%; in test [3], 82.8%; in test [4] it was 65.2%; in test [5], 94.7%; in test [6] it was 77%. Further, the growth was 43.3% in test [7], 61.7% in test [8], 83.8% in test [9] and 30.8% in [10].

For `CC(C)(C)OC(=O)N1C/C(=C\c2ccccc2)C(=O)/C(=C/c2ccccc2)C1`, the growth in test [1] was 112%; in test [2], 74.8%; in test [3], 113%; in test [4], 79.9%; in test [5], 102%; in test [6] it was 81.4%. Moreover, the growth is 99.5% in test [7], 104% in [8], 91.4% in test [9] and 98.3% in [10].

Turning to `C/C(=C\c1ccc2ccccc2c1)[N+](=O)[O-]`, the growth is 27% in [1]; 5.31% (active) in test [2]; -58.7% (active) in [3]; 50.8% in [4]; -86.1% (active) in [5]; 21% in test [6]. Moreover, the growth in test [7] is 92.2%; in test [8], 15.6%; in test [9] it was 68.9%; in test [10] it was 22.4%.

On to `COc1ccc(-c2nc(SCC(C)C)nc(Nc3ccccc3)c2C#N)cc1`, for which the growth in test [1] was 100%; in test [2], 82.1%; in test [3], 96%; in [4], 93.5%; in test [5], 98.8%; in test [6], 87.9%. For the same compound, the growth in test [7] was 77.1%; in test [8], 70.5%; in test [9] it was 83.8%; in test [10] it was 95.8%.

As for `COC(=O)c1cc(O)c2cc3c(cc2c1-c1cc(OC)c(OC)c(OC)c1)OCO3`, the growth in test [1] is 40.6%; in test [2] it was 15.4%; in test [3], 48.3%; in [4], 40.2%; in [5], -31.3% (active); in [6], 47.8%. Further, the growth in test [7] is 26.3%; in test [8], 13.3%; in test [9] it was 60.1%; in test [10] it was 19%.

`O=C(C(=O)N1CCOCC1)c1ccc(O[C@H]2O[C@H](CO)[C@@H](O)[C@H](O)[C@@H]2O)cc1`: the growth in test [1] is 122%; in test [2], 106%; in [3] it was 102%; in test [4], 98.4%; in test [5], 103%; in test [6], 123%. The growth in test [7] is 107%; in [8], 99.2%; in [9] it was 107%; in [10], 98.8%.

As for `CCCCCCCCCc1cc[n+](CC(=O)c2ccc([N+](=O)[O-])cc2)cc1`, the growth was 23.7% in test [1]; -4.43% (active) in test [2]; -34.9% (active) in test [3]; -76.7% (active) in test [4]; 32.5% in test [5]; 29.6% in [6]. The growth was 9.4% (active) in test [7], -87.5% (active) in test [8], 0.0548% (active) in test [9] and -67.3% (active) in test [10].

Regarding `CCN(CC)CCCC(C)Nc1c(C)cnc2cc(Cl)c(C)cc12` (stereo not given), the growth is 91.7% in [1]; 3.57% (active) in [2]; 110% in test [3]; 73.5% in [4]; 69.3% in test [5]; 87.6% in [6]. Besides, the growth is 84.8% in test [7], 72.3% in test [8], 112% in test [9] and 7.11% (active) in [10].

Consider `CN1C(=O)C(=Cc2coc3ccc(Br)cc3c2=O)C(=O)N(C)C1=O`, for which the growth is 103% in test [1]; 127% in test [2]; 139% in [3]; 97.6% in test [4]; 93.6% in test [5]; 97.6% in [6]. Besides, the growth in test [7] is 120%; in test [8], 100%; in [9], 101%; in test [10] it was 99.8%.

With `Cc1cc2c(-c3nc4ccccc4[nH]3)c(O)c(O)cc2c(O)c1-c1c(C)cc2c(-c3nc4ccccc4[nH]3)c(O)c(O)cc2c1O`, the growth in test [1] is 16.6%; in test [2], 6.02% (active); in test [3], -6.72% (active); in [4], 23.3%; in test [5] it was -8.07% (active); in test [6] it was 6.93% (active). The growth in test [7] is -17.5% (active); in test [8], -24.5% (active); in test [9], -3.19% (active); in [10], -3.53% (active).

`CCn1cc(C(=O)O)c(=O)c2cc(F)c(N3CCN(S(=O)(=O)c4ccc(Cl)cc4)CC3)cc21`: the growth was 31.7% in test [1]; 21.4% in test [2]; 23.8% in [3]; 41.1% in test [4]; 13.4% in test [5]; 22.7% in test [6]. The growth in test [7] was 3.94% (active); in [8], 21.7%; in test [9], 29%; in test [10] it was 18.9%.

For the compound `CCC1(CC)C(OC)NC(Br)=C(C#N)C1(C#N)C(N)=O` (stereo not given), the growth in test [1] is 97.5%; in test [2] it was 91.5%; in test [3], 137%; in test [4], 102%; in test [5], -5.04% (active); in test [6], 131%. Besides, the growth in test [7] is 122%; in [8], 93.9%; in [9], 103%; in [10] it was -100% (active).

As for `Cc1nc(NC(=S)Nc2ccc(F)cc2)sc1C(=O)NNC(=S)Nc1ccc(F)cc1`, the growth in test [1] was 82%; in [2], 51.4%; in test [3] it was 125%; in test [4], 77.9%; in test [5], 94%; in [6], 92.4%. Besides, the growth in test [7] is 40.6%; in test [8], 93.8%; in [9], 82.1%; in test [10], 51%.

The values above are taken from PubChem BioAssay (NCI).
